Assay outcomes (PubChem BioAssay)
Hits are enriched below; roughly 0.89% of the tested compounds scored in any of these assays.
LAP4 TOR yeast = alters LAP4-GFP fluorescence in TOR pathway yeast screen. S. cerevisiae LAP4-GFP multiplex, flow cytometry GFP, 3 h; median GFP as percent of DMSO wells. GFP response vs DMSO, % at 10 µM. 320,000 tested, 0.34% active. AID 2023;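 active = GFP response vs DMSO above a set limit, about the screen mean plus 3 SD, cut at about 150% in these data; inconclusive = under 70 cell events counted for the yeast strain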
MEP2-GFP yeast = yeast TOR pathway MEP2-GFP modulation; S. cerevisiae MEP2-GFP strain, flow cytometry GFP, 3 h; 100% = DMSO control level; AID 2016; GFP response vs DMSO, % at 10 µM; 330,000 tested, 0.51% active;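 active = GFP response versus DMSO above a set limit, roughly screen mean plus 3 SD, cut at about 180% in these data; inconclusive = fewer than 70 cells counted for a yeast strain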;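 note: median GFP fluorescence of the barcode-gated MEP2-GFP cells per well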
CIT2-GFP yeast = modulators of TOR pathway CIT2-GFP in S. cerevisiae; S. cerevisiae CIT2-GFP strain, flow cytometry, 3 h; 100 means same as DMSO wells; GFP response vs DMSO, % at 10 µM; 320,000 tested, 0.065% active;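 active = GFP response relative to DMSO above a set limit, near the screen mean plus 3 SD, cut at about 150% in these data; inconclusive = Fewer than 70 cells measured for a yeast strain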;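 note: ratio of well median GFP fluorescence to mean of DMSO wells on the plate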
RPL19A TOR yeast = modulators of TOR pathway RPL19A-GFP in S. cerevisiae; S. cerevisiae RPL19A-GFP strain, flow cytometry, 3 h; stronger effect = lower value; percent response vs DMSO, % at 10 µM; 330,000 tested, 0.3% active;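 active = percent response vs DMSO below 50%; inconclusive = fewer than 70 events counted for the yeast strain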;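 note: median channel GFP fluorescence of the barcoded RPL19A-GFP strain; lower means less RPL19A-GFP as with rapamycin TOR inhibition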
AGP1-GFP MLPCN = modulators of TOR pathway AGP1-GFP in S. cerevisiae. S. cerevisiae AGP1-GFP multiplex flow cytometry, 3 h; GFP as percent of DMSO wells. 320,000 tested, 0.02% active. AID 2066. GFP response vs DMSO, % at 10 µM;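 active = GFP response relative to DMSO above a set limit, near screen average plus 3 SD, cut at about 150% in these data; inconclusive = fewer than 70 cells counted for the yeast strain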;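 note: median GFP channel fluorescence of the gated AGP1 strain per well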
Large screens that a line does not name were inactive; [ ] = another dose, or the depositor's remark.

CC(C)(C)S(=O)(=O)c1cnc2c(-c3ccc(F)cc3)cnn2c1N	none
Cc1cc(C(=O)N/N=C/c2ccc([N+](=O)[O-])o2)c(C)o1	none
Cc1ccc(-n2c(Cl)c(Cl)nc(Cl)c2=O)cc1	LAP4 TOR yeast 183[may fluoresce violet], CIT2-GFP yeast inconclusive
CC1(C)CC(=O)C(C(C2=C(O)CC(C)(C)CC2=O)c2cccs2)C(=O)C1 (stereo not given)	MEP2-GFP yeast 185
COc1ccccc1N1N=C(c2ccc([N+](=O)[O-])cc2)CC1c1ccccc1 (stereo not given)	none
CCN(CC)c1ccc2c(c1)oc(=O)c1c(Cl)cc(=O)oc12	CIT2-GFP yeast inconclusive, RPL19A TOR yeast 16[may fluoresce violet], AGP1-GFP MLPCN inconclusive
Cc1ccc(-c2cc(-c3ccc(C)o3)nc(N)c2C#N)cc1	MEP2-GFP yeast 175[may fluoresce violet], CIT2-GFP yeast inconclusive (no result: AGP1-GFP MLPCN)
COc1ccc(C(CCN2CCCC2)c2c(OC)cc(OC)c3c(-c4ccccc4)cc(=O)oc23)cc1 (stereo not given)	none
O=C(ON=C1CCN(c2ccc([N+](=O)[O-])cc2)CC1)c1ccccc1	none
O=C(Nc1ccccc1N1CCOCC1)c1ccc(N2CCOCC2)c([N+](=O)[O-])c1	none
COC(=O)c1ccc(N=NN2CCCCCC2)cc1	none
CCOc1ccc(OCC(=O)N(C)c2c(N)n(Cc3ccccc3)c(=O)[nH]c2=O)cc1	LAP4 TOR yeast inconclusive, CIT2-GFP yeast inconclusive, RPL19A TOR yeast 43[may fluoresce violet], AGP1-GFP MLPCN inconclusive
O=C(Nc1ccc(F)cc1F)c1ccc(-n2cncn2)nc1	none
CCOC(=O)CSc1cc(CS(C)(=O)=O)nc(-c2ccccn2)n1	none
CCOC(=O)/C(C#N)=N/Nc1ccccc1C(=O)O	none
O=C(c1ccccc1)N1CCN(C(=O)c2cc3ccccc3oc2=O)CC1	LAP4 TOR yeast inconclusive, MEP2-GFP yeast inconclusive, CIT2-GFP yeast inconclusive, RPL19A TOR yeast 28[may fluoresce violet], AGP1-GFP MLPCN inconclusive
O=C(NC(Cc1ccccc1)C(=O)O)/C(=C/c1ccccc1)NC(=O)c1ccco1 (stereo not given)	MEP2-GFP yeast 220[may fluoresce violet], CIT2-GFP yeast inconclusive, RPL19A TOR yeast 22[may fluoresce violet], AGP1-GFP MLPCN inconclusive
Cc1cccc(NC(=O)CNC(=O)Cc2ccc3c(c2)OCCO3)c1C	none
Cc1cc(NC(=O)c2ccno2)no1	CIT2-GFP yeast 156[may fluoresce green]
Cc1cc(C(=O)CSc2nc3ccc(Cl)cc3[nH]2)c(C)n1CC1CCCO1 (stereo not given)	none
CCN(CC)c1ccc2c(C)cc(=O)oc2c1	none
O=C(O)C(Cc1ccccc1)N1C(=O)/C(=C/c2cccc3ccccc23)SC1=S (stereo not given)	none
Cc1ccc(C(=O)N/N=c2\oc3ccccc3cc2C(N)=O)cc1	none
CCCCn1c(=O)c2ccccc2n2c(=S)[nH]nc12	MEP2-GFP yeast 236[may fluoresce violet], CIT2-GFP yeast inconclusive, RPL19A TOR yeast 43[may fluoresce violet], AGP1-GFP MLPCN inconclusive
COc1cccc(CNS(=O)(=O)/C=C/c2ccc3c(c2)OCO3)c1	MEP2-GFP yeast 176[may fluoresce violet], CIT2-GFP yeast inconclusive, AGP1-GFP MLPCN inconclusive
O=c1cc(N2CCc3ccccc3C2)[nH]c(=O)n1C1CCCCC1	MEP2-GFP yeast 198[may fluoresce violet], CIT2-GFP yeast inconclusive (no result: AGP1-GFP MLPCN)
C/C(CC1CC(C)OC1=O)=N\NC(N)=S (stereo not given)	none
CCS(=O)(=O)N1CCN(CC2CC3C=CC2C3)CC1 (stereo not given)	none
Cc1ccc(S(=O)(=O)N(CC(=O)Nc2cccnc2)c2ccccc2C)cc1	MEP2-GFP yeast 188
O=C(O)c1ccccc1C1=Nc2ccc(O)cc2Oc2cc(O)ccc21	MEP2-GFP yeast 260[may fluoresce violet], CIT2-GFP yeast inconclusive (no result: RPL19A TOR yeast)
CC(C)(C)c1ccc(C(=O)CC(Sc2ccc(Cl)cc2)C(=O)O)cc1 (stereo not given)	LAP4 TOR yeast 251
CN(c1ccccc1)c1nc(N)c([N+](=O)[O-])c(Nc2cccc(F)c2)n1	none
COc1ccc(-n2nc3c(N4CCC(C(=O)N5CCC(C)CC5)CC4)nnc(C)c3c2C)cc1	MEP2-GFP yeast 258[may fluoresce violet], CIT2-GFP yeast inconclusive, AGP1-GFP MLPCN inconclusive
O=C(Nc1ccccc1N1CCOCC1)c1ccccc1[N+](=O)[O-]	LAP4 TOR yeast inconclusive, MEP2-GFP yeast inconclusive, CIT2-GFP yeast inconclusive, RPL19A TOR yeast 19[may fluoresce violet], AGP1-GFP MLPCN inconclusive
O=C(O)CCC(=O)N1CCc2cc(S(=O)(=O)NCc3cccs3)ccc21	none
